Screening results (PubChem BioAssay)
Only a selection was taken, and hits are over-represented in it overall.
HT1080 IDH1KD tx – toxicity to HT-1080 IDH1 knockdown cells (counter line). 360,000 tested, 2% active. HT-1080 IDH1 knockdown viability, ATP luminescence, 48 h. Potency, µM (highest dose often 46.1 µM), inactives show at the top dose activity, negative = toxicity, actives largely listed as cytotoxic;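 also: potency is read from the fitted curve at half-maximal effect; 0% = DMSO wells and -100% = cell-free medium wells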
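Luminescent ATP read-out (CellTiter-Glo, 10 min at room temperature) after 48 h compound exposure at 37 °C gave viability of IDH1-knockdown HT-1080 cells. Activity was normalised to DMSO and cell-free wells, then fitted as concentration-response curves.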
IL-1B inflam inh – inhibitors of inflammasome signaling (IL-1 beta secretion). THP-1 LPS/ATP IL-1B secretion, AlphaLISA, 16 h; stronger effect = lower value. activity change, % at 57.5 µM. 360,000 tested, 4.7% active. AID 743279; in the data active = activity change below about -50%; inconclusive = mostly about -30% to -49%
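THP-1 cells pretreated 1 hr with compounds (up to 57.5 uM final), then stimulated with LPS (250 ng/mL final) plus ATP (1.25 mM final); secreted IL-1B measured by AlphaLISA after 16 hr, decreased signal indicating inhibition.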
HT1080NT lethal – kills 2HG-producing HT-1080-NT fibrosarcoma cells | HT-1080-NT fibrosarcoma viability, CellTiter-Glo ATP luminescence, 48 h | 360,000 tested, 1.6% active | Potency, µM (doses to about 46.1 µM), inactives show top-dose activity, negative = less viability, usual class: cytotoxic;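 also: NT is the 2HG producing partner of a matched IDH1 knockdown line; potency is read from the fitted curve at half-maximal effect; 0% = DMSO-treated cells and -100% = media-only wells without cells; nearly all actives have a fitted effect of over 55% in size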
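HT-1080-NT; 750 cells/well; 5% FBS RPMI; 48 h compound, 37 degrees C; CellTiter-Glo luminescence; curve fitting and curve-class assignment.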
TDP1 cell CPT – growth inhibition of DT40 Tdp1-/-;hTDP1 cells with camptothecin (screen for TDP1 inhibitors) | chicken DT40 Tdp1-/-;hTDP1 cells + 20 nM CPT, ATP luminescence, 48 h | Potency, µM (series often up to 46.2 µM), for inactives: top-dose activity change, negative = growth inhibition, usual class: inhibitors | 420,000 tested, 12% active | AID 686979; also: potency is read from the fitted curve at half-maximal effect; nearly all actives have a fitted effect of over 55% in size
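Chicken DT40 Tdp1-/- cells stably complemented with human TDP1 were seeded at 400 cells/well in medium containing 20 nM camptothecin, exposed to pin-transferred compounds, and grown at 37 °C for at least 48 hr. Viability was read as ATP luminescence.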
ALOX12 inh – inhibitors of human 12S-lipoxygenase ALOX12; 580,000 tested, 1.1% active; Potency, µM (highest dose often 108 µM), without a hit: top-dose activity change, negative = inhibition, most hits filed as inhibitors; purified 12hLO, xylenol orange hydroperoxide absorbance; also: potency is read from the fitted curve at half-maximal effect
Target sequence (P18054 whole entry, looked up): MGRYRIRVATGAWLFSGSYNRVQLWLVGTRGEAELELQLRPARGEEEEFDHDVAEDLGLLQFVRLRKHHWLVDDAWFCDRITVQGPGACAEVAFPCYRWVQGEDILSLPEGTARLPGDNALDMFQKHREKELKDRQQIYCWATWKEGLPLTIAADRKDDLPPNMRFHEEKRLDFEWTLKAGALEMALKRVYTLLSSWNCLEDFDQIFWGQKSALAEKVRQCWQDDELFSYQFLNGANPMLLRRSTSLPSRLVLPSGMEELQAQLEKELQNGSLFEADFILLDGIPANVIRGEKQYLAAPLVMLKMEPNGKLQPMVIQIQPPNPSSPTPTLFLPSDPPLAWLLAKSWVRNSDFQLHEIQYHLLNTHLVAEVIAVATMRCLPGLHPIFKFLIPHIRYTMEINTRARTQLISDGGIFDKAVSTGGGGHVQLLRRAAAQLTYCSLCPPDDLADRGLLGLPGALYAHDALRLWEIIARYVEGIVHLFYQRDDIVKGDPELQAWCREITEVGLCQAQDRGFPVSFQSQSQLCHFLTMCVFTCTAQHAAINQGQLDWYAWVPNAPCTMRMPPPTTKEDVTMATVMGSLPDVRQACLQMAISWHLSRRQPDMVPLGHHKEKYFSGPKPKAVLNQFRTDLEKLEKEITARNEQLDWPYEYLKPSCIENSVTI
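Hydroperoxide product was detected by ferrous iron/xylenol orange as the 573 to 405 nm absorbance ratio. Arachidonic acid at 40 uM (final) was turned over for 30 min at room temperature by 150 nM human 12hLO, pH 7.0 Hepes buffer, after 15 min compound preincubation.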
DT40 TDP1 no CPT – qHTS for Inhibitors of human tyrosyl-DNA phosphodiesterase 1 (TDP1): qHTS in cells in absence of CPT | DT40 Tdp1-/- hTDP1 cells, no CPT, ATP luminescence, 48 h | Potency, µM (highest dose often 46.2 µM), for inactives: at the top dose activity change, negative = growth inhibition, usual class: inhibitors | 420,000 tested, 15% active | AID 686978, 2013; also: potency is read from the fitted curve at half-maximal effect; nearly all actives have a fitted effect of over 55% in size
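Compound effects on proliferation are scored in DT40 Tdp1-/-;hTDP1 cells in the absence of CPT. ATP levels (CellTiter-Glo luminescence) are recorded after a ≥48 hr, 37 °C incubation.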
* marks the source's active call; other numbers are inactive results; ? = inconclusive; nt = not tested or not shown; [ ] = remark or other dose. Unless noted, calls follow the shape of the dose curve; as a rule, active = well fitted curve in the direction sought with a large enough effect; inconclusive = small, poorly fitted or top-dose-only effect, or another doubt; inactive = no such curve, though single readings can be large; an effect the other way counts as inactive or inconclusive. Unless noted, % is scaled to controls: 0 for no effect and ±100 for the full control effect.

SMILES	HT1080 IDH1KD tx	IL-1B inflam inh	HT1080NT lethal	TDP1 cell CPT	ALOX12 inh	DT40 TDP1 no CPT
O=C1CC(Nc2ccccc2)C(=O)N1c1ccc(N2CCOCC2)cc1 (stereo not drawn)	3%	9	2%	-18%	0%	-3%
COC(=O)Cn1cc(C(=O)c2ccco2)c2ccccc21	-9%	6	-1%	-14%	-24%	-3%
Cc1cccc(NC(=O)Cc2nc(-c3cc(C)n(-c4cc(C)on4)c3C)cs2)c1	nt	nt	nt	nt	-26%	nt
Cc1ccc(NC(=O)C(C#N)=C2CCCC2)cc1	nt	nt	nt	nt	-29%	nt
COc1ccc(Cn2c(C3CCN(C(=O)c4cccc(C)c4)CC3)n[nH]c2=O)cc1	nt	nt	nt	nt	-9%	nt
CCC1CCCCN1S(=O)(=O)c1ccc(S(=O)(=O)N(Cc2cccs2)C2CC2)cc1 (stereo not drawn)	7%	62	8%	18µM*	11%	23µM*
O=C(C1=NNCC1c1ccc(Cl)cc1)C1CO1 (stereo not drawn)	-9%	-67*	-2%	8.2µM*	-11%	?
COC(=O)c1cc(-c2cccc(C)c2)nc2ccccc12	nt	nt	nt	nt	16%	nt
COc1ccccc1NC(=O)COc1cccc2c1CCNC2=O	-10%	-2	-16%	10µM*	5%	6.5µM*
O=C(N/N=C/c1cccs1)c1[nH]ncc1Br	1%	?	-11%	-11%	6%	0%
CC(Sc1nnc(NC2CCCCC2)s1)C(=O)Nc1ccc2c(c1)C(=O)c1ccccc1C2=O (stereo not drawn)	-8%	-3	-14%	?	-13%	21µM*
CN1/C(=C\C(=O)COC(=O)Cn2nnc(-c3ccccc3)n2)C(C)(C)c2ccccc21	?	8	-18%	4.1µM*	0%	3.7µM*
O=C(CN1CCCc2ccccc21)N1CCc2ccccc21	-18%	49	-2%	16µM*	81%	?
Cc1cc(SCC(=O)c2ccccc2)n2ncc(-c3ccccc3)c2n1	0%	-6	21%	?	3%	7.3µM*
Cc1cc(NC(=O)c2ccc(-c3ccc(Br)cc3)o2)cc(-c2nc3ncccc3o2)c1O	nt	nt	nt	-23%	-9%	-15%
CC(C)Oc1cc(O)c2c(=O)c(-c3ccc(O)cc3)coc2c1	1%	-8	-5%	-6%	-10%	-27%
COC(=O)CCCNC(=O)c1ccc(C(F)(F)F)cc1	nt	nt	nt	nt	13%	nt
O=c1ccn(O)cc1[N+](=O)[O-]	nt	nt	nt	nt	-19%	nt
CC(=O)Nc1cc(F)c(F)cc1NC(=O)CCc1c[nH]c2ccccc12	nt	nt	nt	nt	-15%	nt
COc1ccc(CNC(=O)c2cc3cccc4c3n2CC(C)S4)cc1OC (stereo not drawn)	nt	nt	nt	?	?	23µM*
CCCC(C(=O)NC1CCCC1)N(Cc1ccc(F)cc1)C(=O)c1snc(C(N)=O)c1N (stereo not drawn)	-13%	10	-17%	-5%	-9%	-86%
CCOC(=O)c1c(C)n(C)c2ccc(OCC(O)CNCCc3ccccc3)cc12 (stereo not drawn)	-13%	-60*	-24%	?	?	?
Cc1cccc(C)c1NC(=S)N(CCN(C)C)C(C)c1ccccn1 (stereo not drawn)	0%	0	5%	0%	11%	-17%
O=C(COC(=O)c1cc([N+](=O)[O-])ccc1N1CCOCC1)NCc1ccccc1	-4%	-16	-7%	-6%	?	-11%
CCOC(=O)c1c(NC(=O)CN2CCN(S(=O)(=O)c3cc(Cl)ccc3Cl)CC2)sc(C(=O)N(C)C)c1C	?	-21	-20%	16µM*	-20%	?
SMILES	HT1080 IDH1KD tx	IL-1B inflam inh	HT1080NT lethal	TDP1 cell CPT	ALOX12 inh	DT40 TDP1 no CPT
Cc1cc(N(C)/N=C/c2ccccc2O)nc(-c2ccccc2O)n1	21%	30	6%	5.8µM*	1%	4.1µM*
COc1cccc(NC(=O)C2N(C(C)C)C(=O)C23CCCC3)c1 (stereo not drawn)	nt	nt	nt	nt	48%	nt
O=C(CCc1ncc(-c2ccccc2)o1)NC1CCS(=O)(=O)C1 (stereo not drawn)	nt	nt	nt	nt	33%	nt
CCN1C(=O)C2(CCN(S(=O)(=O)c3ccc(Cl)c(C)c3)CC2)c2ccccc21	nt	nt	nt	nt	36%	nt
O=C(COc1ccc(/C=N/NC(=O)c2cc3ccccc3o2)cc1Br)Nc1ccccc1	-2%	-117*	-25%	18µM*	?	18µM*
COC(=O)c1sc(NC(=O)COC(=O)c2ccc3c(c2)NC(=O)CS3)c(C(=O)OC)c1C	nt	nt	nt	nt	14%	nt
Cn1cnnc1SCC(=O)c1cc2ccccc2oc1=O	-27%	-6	0%	-23%	6.3µM*	-17%
COc1ccc(CN([C@H](C)CO)S(=O)(=O)N(Cc2ccccc2)[C@H](CO)C(C)C)cc1	8%	0	12%	35µM*	-13%	16µM*
Cc1noc(C)c1-c1cc(-c2ccccc2C(F)(F)F)cn2cncc12	nt	nt	nt	nt	7%[176 µM]	nt
CCCCOc1ccc(C(=O)N2CCC(C)CC2)cc1	-4%	?	-6%	-21%	12%	-22%
Cc1ccccc1CN1CCCN(CC(=O)Nc2ccc(F)cc2)S1(=O)=O	nt	nt	nt	?	-14%	?
CCCN(CCC)c1nc(N)c(C#N)c(CC#N)c1C#N	-13%	25	-11%	15µM*	nt	23µM*
NNC(=O)/C(=C\c1ccco1)NC(=O)c1ccco1	?	97	15µM*	1%	9%	4%
O=[N+]([O-])c1ccc(S(=O)Cc2ccccc2)c([N+](=O)[O-])c1 (stereo not drawn)	16µM*	-101*	16µM*	0.46µM*	?	0.58µM*
O=C(CN1CCCC1)Nc1ccc(Cl)cc1C(F)(F)F	2%	-11	0%	23µM*	2%	?
CCOC(=O)c1cnc2c(C)c(C)ccc2c1Nc1ccc(S(=O)(=O)Nc2ncccn2)cc1	-7%	-93*	0%	3%	-16%	-4%
CCc1ccc(Oc2c(C(F)(F)F)oc3c(CN4CCN(C)CC4)c(O)ccc3c2=O)cc1	nt	nt	nt	?	-25%	26µM*
CC(C)NS(=O)(=O)c1ccc(Cl)c(C(=O)NCc2ccc(-c3nc4ccccc4s3)o2)c1	nt	nt	nt	nt	16µM*	nt
Cc1cc(NC(=O)CSc2nc3c(C)cccc3cc2C#N)no1	?	-6	-1%	?	-21%	15µM*
Cc1ccc(C)c(Nc2cc(C(=O)NC3CCCC3)c3ccccc3n2)c1	nt	nt	nt	-18%	-16%	?
COc1ccc(C2CCCN2CC(O)COc2ccccc2C(C)C)cc1 (stereo not drawn)	21µM*	?	21µM*	23µM*	-12%	13µM*
COc1ccc(N2C(=O)CC(N3CCC(c4nc5ccccc5[nH]4)CC3)C2=O)cc1 (stereo not drawn)	2%	13	5%	?	-1%	?
Cc1ccccc1Cn1c(NC(C)CCO)nc2c1c(=O)n(C)c(=O)n2C (stereo not drawn)	nt	nt	nt	nt	-14%	nt
Cc1nc2c(OCCOc3ccc(F)cc3)cccn2c1N(C)C(=O)CCC1CCCC1	?	-23	?	?	-30%	15µM*
CCN(CC)C(=O)OCc1c(-c2ccccc2)ncc2ccccc12	10%	-26	-1%	?	-20%	23µM*
